# Values without a mark were called inactive. Results filed as inconclusive are left out. Entries that show only a call come without a potency. Calls of active or inactive are those of the source. Unless noted, calls follow the shape of the dose curve; as a rule, active = well fitted curve in the direction sought with a large enough effect; inconclusive = small, poorly fitted or top-dose-only effect, or another doubt; inactive = no such curve, though single readings can be large; an effect the other way counts as inactive or inconclusive.
# Legend:
# [1] = target: Luciferin 4-monooxygenase (Photinus pyralis) (UniProt P08659); test: Biochemical firefly luciferase enzyme assay for NPC (AID 624030);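 also: purified P. pyralis luciferase at 10 nM with luciferin and ATP substrate; series mostly up to about 59 µM; nearly all actives have a fitted effect of over 70% in size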
# Summary of the method: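 Counter-screen for direct inhibition of the luciferase enzyme by approved-drug library compounds, run at 10 nM enzyme in 50 mM Tris acetate (final). Luminescence was read within 5 min of enzyme-buffer addition and normalized to PTC124 versus DMSO (0%).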
# [2] = qHTS assay for small molecule agonists of the antioxidant response element (ARE) signaling pathway (AID 651741; active = well fitted activation curve with a large enough effect in the signal ratio; the % refers to the signal ratio; also: potency is read from the fitted curve at half-maximal effect)
# Summary of the method: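 Reporter: beta-lactamase under ARE, stably in HepG2. Exposure: 16 h, 37 C, compounds delivered in DMSO by pin tool after 5 h cell preincubation. Readout: FRET substrate fluorescence after 2 h at RT.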
# [3] = qHTS assay for small molecule activators of the p53 signaling pathway (AID 651743; active = well fitted activation curve with a large enough effect in the signal ratio, not every such curve was filed as active; the % refers to the signal ratio; also: series mostly up to about 92 µM); settings: HCT-116 p53RE-bla, beta-lactamase FRET ratio, 16 h; active compounds read high
# Summary of the method: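 Agonist-mode quantitative HTS in HCT-116 cells carrying a p53-response-element beta-lactamase reporter; 16 h compound treatment at 37 C, then FRET substrate loading for 2 h at room temperature and fluorescence read.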
# [4] = qHTS assay for small molecule activators of the nuclear factor-kappa B (NF-kB) signaling pathway (AID 651749; active = well fitted activation curve with a large enough effect in the signal ratio; the % refers to the signal ratio; also: series mostly up to about 77 µM); settings: NF-kB-bla ME-180 cells, beta-lactamase FRET ratio, 16 h; active compounds read high
# Summary of the method: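 Human ME-180 cervical cells with an NF-kB-bla construct; compounds added via 23 nL pin transfer, DMSO as vehicle; incubation 16 hr. Reporter activity measured by FRET disruption.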
# [5] = target: Peroxisome proliferator-activated receptor alpha (Homo sapiens) (UniProt Q07869); test: qHTS assay for small molecule agonists of the peroxisome proliferator-activated receptor alpha (PPARalpha) signaling pathway (AID 651778); settings: PathHunter PPARalpha complementation, chemiluminescence, 6 h; max response: active compounds read high; also: potency is read from the fitted curve at half-maximal effect
# Summary of the method: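 Cells plated at 2,000/well and held overnight at 37 C, 5% CO2, then compound added by pin tool for 6 hr; after PathHunter detection reagent and 60 min at room temperature, chemiluminescence from enzyme complementation was read.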
# [6] = qHTS assay for environmental chemicals that activate the Aryl hydrocarbon Receptor (AhR) signaling pathway (AID 651777); settings: 1A2-DRE human hepatoma cells, luciferase, 24 h; active compounds read high; also: nearly all actives have a fitted effect of over 15% in size
# Summary of the method: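 Quantitative HTS in stably transfected human liver-derived cells whose luciferase gene sits downstream of the CYP1A2 promoter and dioxin response element. After 24 hr exposure at 37 C, One-Glo luminescence was measured.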
# [7] = S16 Schwann cell viability assay (CellTiter-Glo assay) (AID 624031); also: potency is read from the fitted curve at half-maximal effect; nearly all actives have a fitted effect of over 70% in size
# Summary of the method: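 Counter-screen for cytotoxicity: parental S16 rat Schwann cells lacking the PMP22 reporters, treated 24 h with compound, viability from cellular ATP by CellTiter-Glo luminescence, normalized to DMSO (0%) and no-cell wells.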
# [8] = S16 Schwann cell PMP22 intronic element beta-lactamase assay (AID 624044; calls by dose curve; also: nearly all actives have a fitted effect of over 15% in size)
# Summary of the method: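 Beta-lactamase reporter under a PMP22 intronic regulatory element in stable S16 rat Schwann cells; 24 h compound exposure. 460 nm blue signal normalized between DMSO (0%) and potassium clavulanate, with 535 nm FRET tracking viability; curves classed by r2 and response.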
# [9] = target: Glutaminase kidney isoform, mitochondrial (Homo sapiens) (UniProt O94925); test: qHTS for Inhibitors of Glutaminase (GLS): LOPAC Validation (AID 624146);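 also: glutamate product detected by oxidase and peroxidase coupled Amplex red fluorescence gain; series mostly up to about 46 µM; nearly all actives have a fitted effect of over 60% in size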
# Summary of the method: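 Coupled fluorescence readout: glutamate oxidase/HRP/Amplex Red detect glutamate formed by hKGA from L-glutamine (1 mM solution added). Buffer 45 mM KH2PO4 pH 8.2, 0.02% Tween-20; reads at t0 and 30 min RT.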
# [10] = target: Glucagon-like peptide 1 receptor (Homo sapiens) (UniProt P43220); test: qHTS of GLP-1 Receptor Agonists: LOPAC Validation (AID 624148);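 also: higher luminescence signal means agonism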
# Summary of the method: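 HEK293 cells stably co-expressing a cAMP-responsive luciferase reporter and a hypersensitive GLP-1R were plated 12 h at 37 °C and exposed to compounds for 4-6 hr at 37 °C, 5% CO2. Luminescence was read 12 min after adding detection reagent.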
# [11] = qHTS of Nrf2 Activators: LOPAC Validation (AID 624149)
# Summary of the method: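 Luciferase signal from ARE activation, read with Steady-Glo after 30 min at room temperature. Compounds were pin-transferred onto AREc32_Fluc cells (1000/well, OPTI-MEM/5% FBS, seeded overnight) and left 24 hr at 37 deg C.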
# [12] = HTS Assay for Allosteric Antagonists of the Human D2 Dopamine Receptor: Hit Validation in HTRF (AID 624455);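 also: stable D1 dopamine receptor cell line scored for blocking the D1 response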
# Summary of the method: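 Inhibition of the D1-mediated response was measured by HTRF. Cells used were a line stably expressing the D1 dopamine receptor.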
# [13] = target: Tumor susceptibility gene 101 protein (Homo sapiens) (UniProt Q99816); test: qHTS Assay for Iinhibitors of HIV-1 Budding by Blocking the Interaction of PTAP/TSG101: Hit Validation (AID 651600); also: nearly all actives have a fitted effect of over 70% in size
# Summary of the method: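 Displacement of a FITC-labeled PTAP-motif peptide (50 nM) from the Tsg101 binding domain (10 uM) was monitored by fluorescence polarization after a 20 min room-temperature incubation.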
# Peroxisome proliferator-activated receptor alpha (Homo sapiens), sequence (Q07869 whole entry, looked up): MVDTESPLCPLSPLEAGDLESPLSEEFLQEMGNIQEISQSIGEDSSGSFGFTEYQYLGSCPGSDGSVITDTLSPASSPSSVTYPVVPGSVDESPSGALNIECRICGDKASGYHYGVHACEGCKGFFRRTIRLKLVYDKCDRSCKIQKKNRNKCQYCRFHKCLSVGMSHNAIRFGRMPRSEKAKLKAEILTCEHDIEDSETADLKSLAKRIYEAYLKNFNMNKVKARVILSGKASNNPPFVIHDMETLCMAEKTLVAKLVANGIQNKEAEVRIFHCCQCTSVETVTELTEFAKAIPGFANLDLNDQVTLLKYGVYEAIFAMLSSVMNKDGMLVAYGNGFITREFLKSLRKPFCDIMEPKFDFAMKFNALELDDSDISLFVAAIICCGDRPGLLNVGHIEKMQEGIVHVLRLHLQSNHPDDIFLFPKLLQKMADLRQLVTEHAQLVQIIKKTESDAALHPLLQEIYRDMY
# Luciferin 4-monooxygenase (Photinus pyralis), sequence (P08659 whole entry, looked up): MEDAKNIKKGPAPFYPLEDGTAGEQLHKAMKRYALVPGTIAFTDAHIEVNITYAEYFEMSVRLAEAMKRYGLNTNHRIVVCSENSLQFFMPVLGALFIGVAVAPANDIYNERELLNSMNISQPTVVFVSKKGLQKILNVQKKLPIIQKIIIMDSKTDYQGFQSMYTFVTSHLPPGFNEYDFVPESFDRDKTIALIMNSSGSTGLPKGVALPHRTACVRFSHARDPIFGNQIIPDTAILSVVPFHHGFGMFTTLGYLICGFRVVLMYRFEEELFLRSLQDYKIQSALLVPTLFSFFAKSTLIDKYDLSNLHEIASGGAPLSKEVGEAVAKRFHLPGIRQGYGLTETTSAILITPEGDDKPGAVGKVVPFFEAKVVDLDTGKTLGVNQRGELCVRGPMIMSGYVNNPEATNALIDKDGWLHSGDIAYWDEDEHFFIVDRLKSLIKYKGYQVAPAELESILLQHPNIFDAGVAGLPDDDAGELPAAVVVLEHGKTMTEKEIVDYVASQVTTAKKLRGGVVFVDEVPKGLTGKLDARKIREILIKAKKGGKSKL
# Glutaminase kidney isoform, mitochondrial (Homo sapiens), sequence (O94925 whole entry, looked up, canonical isoform): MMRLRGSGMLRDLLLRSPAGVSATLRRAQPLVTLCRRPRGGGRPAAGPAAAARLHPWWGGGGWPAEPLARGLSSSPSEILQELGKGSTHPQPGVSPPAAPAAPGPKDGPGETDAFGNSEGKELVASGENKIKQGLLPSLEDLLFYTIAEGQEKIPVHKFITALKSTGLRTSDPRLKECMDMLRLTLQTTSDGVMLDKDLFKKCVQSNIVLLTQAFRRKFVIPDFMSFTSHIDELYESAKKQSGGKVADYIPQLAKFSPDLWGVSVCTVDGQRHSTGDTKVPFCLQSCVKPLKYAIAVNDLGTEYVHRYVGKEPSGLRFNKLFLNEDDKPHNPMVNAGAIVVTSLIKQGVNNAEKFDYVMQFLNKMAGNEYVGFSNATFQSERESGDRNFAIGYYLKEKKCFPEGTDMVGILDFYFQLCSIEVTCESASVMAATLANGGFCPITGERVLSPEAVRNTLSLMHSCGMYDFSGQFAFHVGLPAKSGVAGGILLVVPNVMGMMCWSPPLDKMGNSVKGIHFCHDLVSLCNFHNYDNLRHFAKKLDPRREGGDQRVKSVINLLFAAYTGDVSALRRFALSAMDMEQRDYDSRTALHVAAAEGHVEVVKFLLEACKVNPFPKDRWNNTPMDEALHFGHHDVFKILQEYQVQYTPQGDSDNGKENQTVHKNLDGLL
# Tumor susceptibility gene 101 protein (Homo sapiens), sequence (Q99816 whole entry, looked up, the tested form may be a part): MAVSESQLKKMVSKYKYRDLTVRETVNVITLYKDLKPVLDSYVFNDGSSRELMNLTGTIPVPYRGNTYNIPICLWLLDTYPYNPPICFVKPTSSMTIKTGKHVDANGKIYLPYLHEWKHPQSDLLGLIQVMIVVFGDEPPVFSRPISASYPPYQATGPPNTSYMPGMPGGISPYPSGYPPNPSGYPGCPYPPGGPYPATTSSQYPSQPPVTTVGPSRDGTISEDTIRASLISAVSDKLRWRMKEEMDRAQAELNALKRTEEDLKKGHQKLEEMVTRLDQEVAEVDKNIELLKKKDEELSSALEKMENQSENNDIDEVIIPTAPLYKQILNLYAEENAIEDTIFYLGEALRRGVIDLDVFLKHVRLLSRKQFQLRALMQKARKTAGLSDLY
# Glucagon-like peptide 1 receptor (Homo sapiens), sequence (P43220 whole entry, looked up): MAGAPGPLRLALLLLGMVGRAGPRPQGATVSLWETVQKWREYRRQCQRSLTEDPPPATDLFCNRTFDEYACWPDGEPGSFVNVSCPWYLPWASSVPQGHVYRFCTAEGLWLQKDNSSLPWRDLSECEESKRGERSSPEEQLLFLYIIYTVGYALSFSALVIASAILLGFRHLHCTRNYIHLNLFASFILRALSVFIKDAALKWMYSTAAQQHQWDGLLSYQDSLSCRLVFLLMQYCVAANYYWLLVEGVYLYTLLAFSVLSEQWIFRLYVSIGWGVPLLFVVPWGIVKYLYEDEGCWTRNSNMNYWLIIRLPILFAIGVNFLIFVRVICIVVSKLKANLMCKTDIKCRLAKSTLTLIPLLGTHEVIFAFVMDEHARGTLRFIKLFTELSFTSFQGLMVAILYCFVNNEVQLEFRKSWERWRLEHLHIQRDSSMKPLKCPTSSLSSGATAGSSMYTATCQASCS
structure (smiles),measurement,setting,value
COc1ccc(C2NC(=S)N3C(c4ccc(OC)c(OC)c4)NC(=S)N23)cc1OC (stereo unspecified),Potency,[1],inactive
O=S(=O)(O)Oc1ccc(C(c2ccc(OS(=O)(=O)O)cc2)c2ccccn2)cc1,Potency,[1],inactive
CCC(C)C(C(=O)OCC[N+](C)(CC)CC)c1ccccc1 (stereo unspecified),Potency,[1],inactive
CCCCCCCC/C=C\CCCCCCCC(=O)OC[C@@H](O)[C@H]1OC[C@H](O)[C@H]1O,Potency,[1],inactive
same,Potency,[2],inactive
same,activation,[3],1.59%
same,activation,[4],0.379%
same,Potency,[5],39.8 µM (active)
COc1cc2[nH]c(C)c(CCN3CCN(c4ccccc4)CC3)c2cc1OC,Potency,[1],inactive
CC(=O)S[C@@H]1CC2=CC(=O)CC[C@]2(C)[C@H]2CC[C@@]3(C)[C@@H](CC[C@@]34CCC(=O)O4)[C@H]12,activation,[3],29.9%
same,activation,[6],-3.59%
same,max response,[5],-2.36%
CCCC(=O)N1CCCN(c2nc(N)c3cc(OC)c(OC)cc3n2)CC1,Potency,[1],inactive
CN[C@H]1CC[C@@H](c2ccc(Cl)c(Cl)c2)c2ccccc21,Potency,[1],inactive
same,Potency,[7],28.7 µM (active)
same,outcome,[8],inactive
same,outcome,[9],inactive
same,outcome,[10],inactive
same,outcome,[11],inactive
same,outcome,[12],inactive
COc1ccc(CNCC(O)COc2ccc3[nH]c(=O)ccc3c2)cc1OC (stereo unspecified),Potency,[1],inactive
Cc1ccc(/C(=C\CN2CCCC2)c2cccc(/C=C/C(=O)O)n2)cc1,Potency,[1],inactive
Nc1c(CC(=O)O)cccc1C(=O)c1ccccc1,Potency,[1],inactive
O=S(=O)(c1ccccc1)N(CC(F)(F)F)c1ccc(C(O)(C(F)(F)F)C(F)(F)F)cc1,Potency,[2],27.3 µM (active)
same,activation,[3],23.4%
same,activation,[6],5.58%
same,max response,[5],-0.426%
CC[C@H](C)/C=C(C)/C=C/C1=CC2=CC(=O)[C@]3(C)OC(=O)[C@@H](C(C)=O)[C@@H]3C2=CO1,outcome,[13],inactive
CCCCCCCCCCCCCCCCCC(=O)OCCO,Potency,[1],inactive
C[C@H]1C[C@@H]2[C@H]([C@@H](O)C[C@@]3(C)[C@H]2CC[C@]3(O)C(=O)COC(=O)CCC(=O)O)[C@@]2(C)C=CC(=O)C=C12,Potency,[1],inactive
c1ccc2c(CCC3CCNCC3)c[nH]c2c1,Potency,[1],inactive
CCCCCCCCCCCCCCCC(=O)OC[C@@H](COP(=O)([O-])OCC[N+](C)(C)C)OC(=O)CCCCCCCCCCCCCCC,Potency,[1],inactive
CCN(CC)CCOC(=O)c1ccc(N)cc1Cl,Potency,[1],inactive
CS(=O)(=O)Nc1cc2occ(NC=O)c(=O)c2cc1Oc1ccccc1,Potency,[1],inactive
C1CNCCN1,Potency,[1],inactive
CCN1CCCC1CNC(=O)c1cc(S(=O)(=O)CC)ccc1OC (stereo unspecified),Potency,[1],inactive
